Experimental findings from PubChem BioAssay (NCATS) are described below.

Molecules are shown by their SMILES. Records with an inconclusive call do not appear. Values without a mark were called inactive. Active and inactive are the calls of the source. The call rests on the fitted dose curve; in most records, active means well fitted cell-killing curve with a large enough effect; inconclusive means small, poorly fitted or top-dose-only effect, or effect the other way; inactive means flat fitted curve, though single readings scatter.
Potency means the concentration at half of the fitted maximal effect.

The test is described as follows: MultiTox-Fluor Cytotoxicity Assay - LYMP1-001 - Dead Cells (AID 946).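 Further: cells exposed to compound for 16 h.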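 On cytotoxicity (dead cells): 0% = DMSO and 100% = tetraoctylammonium bromide.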 The following applies: LYMP1-001 lymphoblastoid cells, dead-cell protease fluorescence; series mostly up to 92.2 µM; cytotoxicity (dead cells): at the top concentration. The source says: NIH Chemical Genomics Center [NCGC]
NIH Molecular Libraries Screening Centers Network [MLSCN]
National Institutes of Environmental Health Sciences [NIEHS]
National Toxicology Program [NTP]
We have developed a 1536-well cell-based assay for quantitative high throughput screening (qHTS) against a number of cell lines to determine in vitro cytotoxicity of small molecules. This particular assay uses a human lymphoblastoid cell line (LYMP1-001) purchased from Coriell Institute for Medical Research.
NCGC Assay Protocol Summary:
The MultiTox-Fluor Cytotoxicity Assay (Promega) is a homogeneous method to simultaneously measure the relative number of live and dead cells in culture by detecting changes in cell membrane integrity. There are two fluorogenic peptide substrates in the assay reagent. Viable cells are determined when the cell-permeant substrate (GF-AFC) enters the cell and is cleaved by protease from live cells resulting in liberated fluorophore. This live-cell protease activity restricted to viable cells is proportional to cell number. The dead cells are determined by using fluorogenic cell-impermeant peptide substrate (bis-AAF-R110) which cleaved by dead cell proteases leaking from damaged cell membrane.
Using the MultiTox-Fluor Cytotoxicity Assay, the relative number of dead cells was measured in the lymphoblastoid cell line with complete culture medium following compound treatment for 16 hours. The assay was performed in opaque black Kalypsys 1536-well plates. In the screen, tetraoctylammonium bromide was used as positive control. Library compounds were measured for their ability to cause acute toxicity in the cell line, as reflected by an increase in dead cell protease activity, in a concentration-dependent manner. Data were normalized to the controls for basal activity (DMSO only) and 100% stimulation (15 uM tetraoctylammonium bromide). AC50 values were determined from concentration-response data modeled with the standard Hill equation.
qHTS protocol for MultiTox-Fluor Cytotoxicity assay
[Step] [Parameter] [Value] [Description]
1. Reagent; 5 uL; 2500 lymphoblastoid cells/well
2. Time; 5 hr; 37 C incubation
4. Controls; 23 nL; Tetraoctylammonium bromide 6.4pM to 92 uM
5. Time; 16 hr; 37 C incubation
6. Reagent; 5 uL; MuliTox-Fluor Assay reagent
7. Time; 60 min; Room Temperature
8. Detection; dead-cell fluorescence (Ex/Em=485/520); EnVision plate reader
Keywords: cytotoxicity, lymphoblastoid cell line, fluorescence, NTPHTS, NTPHTS_NCGC, NIEHS, EPA, DSSTox, MLSMR, MLSCN, NIH Roadmap, qHTS, NCGC
For the molecule `c1ccc(-c2ccccc2)cc1`, the “cytotoxicity (dead cells)” value was -9.41%.
`ClC(Cl)=C(Cl)Cl`: the Potency result was “inactive”.
As for `COc1ccc(C=O)cc1OC`, the “cytotoxicity (dead cells)” value is -5.41%.
Same read-out and setting: in the case of `Cc1ccc(O)c(C)c1` it was 3.25%; in that of `COC1=CC(=O)OC(CCc2ccccc2)C1` (stereo not given), 3.26%; in that of `C=C(C)C#N`, -7.45%.
In the case of `ClC(Cl)=C(c1ccc(Cl)cc1)c1ccc(Cl)cc1`, the Potency entry is “inactive”.
Same read-out and setting: in the case of `COc1ccc(N)cc1` it was “inactive”.
In the case of `Cc1cccc([N+](=O)[O-])c1`, the “cytotoxicity (dead cells)” value is -4.82%.
Still for that read-out and setting: in the case of `Clc1cccc(C(Cl)(Cl)Cl)n1` it was 1.75%.
On to `CCCSC(=O)Cl`, for which the “cytotoxicity (dead cells)” value is 9.54%.
On to `C=CC1CC=CCC1` (stereo not given), for which the “cytotoxicity (dead cells)” value is -23.3%.
The same measure, in the same setting: in the case of `C=CC(C)=O` it was -13.1%; in that of `C=C(C)C(=O)OCC1CO1` (stereo not given), -0.0008%.
On the same count and under the same terms, in the case of `CC(Cl)Cl` it was 10.4%.
The same measure, in the same setting: in the case of `C=CC(=O)OCC` it was 15.1%; in that of `Clc1ccc2ccccc2c1`, 5.78%.
Regarding `C1CCC2CCCCC2C1` (stereo not given), the “cytotoxicity (dead cells)” value was 6.99%.
The same measure, in the same setting: in the case of `O=[N+]([O-])c1cccc2ccccc12` it was -9.1%.
Same read-out and setting: in the case of `COP(=S)(OC)Oc1ccc([N+](=O)[O-])cc1` it was -16.2%; in that of `C[N+](C)(C)Cc1ccccc1`, 1.77%.
Regarding `Cc1ccccc1N`, the Potency result is “inactive”.
For `CCCC(=O)Cl`, the “cytotoxicity (dead cells)” value was -3.53%.
Still for that read-out and setting: in the case of `Oc1ccc(Cl)cc1Cl` it was 3.59%.
In the case of `ClC(Cl)(Cl)c1ccccc1`, the Potency result was “inactive”.
Take `C=CCOC(=O)c1ccccc1N`: the “cytotoxicity (dead cells)” value is -10.9%.
Regarding `N#CCCCl`, the Potency entry was “inactive”.
Turning to `O=NN(CCO)CCO`, the “cytotoxicity (dead cells)” value was -18.2%.
On to `S=C=Nc1cccc2ccccc12`, for which the “cytotoxicity (dead cells)” value is -3.19%.
Still for that read-out and setting: in the case of `CCCOC(=O)c1ccccc1C(=O)OCCC` it was 7%; in that of `Clc1nc(Cl)nc(Nc2ccccc2Cl)n1`, -8.24%.
`CC(C)(C)OO`: the Potency entry was “inactive”.
As for `ClCBr`, the “cytotoxicity (dead cells)” value was 26.8%.
For the molecule `ClC1=C(Cl)C2(Cl)C3C4CC(C5OC45)C3C1(Cl)C2(Cl)Cl` (stereo not given), the Potency was 31.6 µM (active).
As to `c1ccc2c(c1)CCCC2`, the “cytotoxicity (dead cells)” value was -17.8%.
In the case of `Brc1ccccc1`, the “cytotoxicity (dead cells)” value was 1.15%.
On the same count and under the same terms, in the case of `O=NN(c1ccccc1)c1ccccc1` it was -14.2%; in that of `Cc1ccc2ccccc2c1`, -3.88%.
On the same count and under the same terms, in the case of `CCOP(=S)(OCC)SCSC(C)(C)C` it was -11.3%.
The same measure, in the same setting: in the case of `ClC(Cl)=C(Cl)C(Cl)=C(Cl)Cl` it was 4.67%.
